# Assay results: the supplement of paper PMC9844399
# Where a name gives a salt, the structure may show the parent alone.
# Test system: HeLa
# Experiment: nuclear count per well, robust Z-score vs DMSO; higher = more cells (less toxicity)
# Conditions: 10 µM; 6 h
# 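Note: Hoechst-stained nuclei counted by automated confocal imaging of four fields per well in 384-well plates, with the robust Z-score based on the per-plate DMSO median and robust SD.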
row,SMILES,nuclear count per well
1,COc1cc(C(=O)NCc2ccc(OCCN(C)C)cc2)cc(OC)c1OC,-1.1
2,O=C(O)CCCCC(=O)O [Adipic acid],-0.243
3,CCOc1ccccc1OCCN[C@H](C)Cc1ccc(OC)c(S(N)(=O)=O)c1,0.0182
4,OC[C@H]1O[C@H](O[C@H]2O[C@H](CO)[C@@H](O)[C@H](O)[C@H]2O)[C@H](O)[C@@H](O)[C@@H]1O [Trehalose],0.203
5,N=C(N)NC(=O)c1nc(Cl)c(N)nc1N [Amiloride hydrochloride hydrate],0.329
6,NS(=O)(=O)Cc1noc2ccccc12 [Zonisamide],1.05
7,O=C(O)/C(S)=C/c1ccc(I)cc1,-1.84
8,COc1c(N2C[C@@H]3CCCN[C@@H]3C2)c(F)cc2c(=O)c(C(=O)O)cn(C3CC3)c12,-0.071
9,CCCCC[C@H](O)/C=C/[C@H]1C(=O)C=C[C@@H]1C/C=C\CCCC(=O)O [Prostaglandin J2],0.0931
10,CN(CCOc1ccc(NS(C)(=O)=O)cc1)CCc1ccc(NS(C)(=O)=O)cc1 [Dofetilide],0.696
11,CC/C(=C(/CC)c1ccc(O)cc1)c1ccc(O)cc1 [Diethylstilbestrol],-0.178
12,C[C@]12CCC3=C4CCC(=O)C=C4CC[C@H]3[C@@H]1CC[C@@]2(O)CC#N [Dienogest],1.14
13,C#CCCCCCCCCCCCCCCCC(=O)O [17-Octadecynoic acid],-0.139
14,CC(C)COCC(CN(Cc1ccccc1)c1ccccc1)N1CCCC1 (centres undefined),-0.594
15,CCOC(=O)C(C)(C)Oc1ccc(Cl)cc1 [Clofibrate],0.519
16,CC1(C)O[C@@H]2C[C@H]3[C@@H]4C[C@H](F)C5=CC(=O)C=C[C@]5(C)[C@@]4(F)[C@@H](O)C[C@]3(C)[C@]2(C(=O)CO)O1 [Fluocinolone Acetonide],1.01
17,COC(C)(C)CCCC(C)C/C=C/C(C)=C/C(=O)O (centres undefined) [Methoprene acid],-0.753
18,Nc1nc(NC2CC2)c2ncn([C@H]3C=C[C@@H](CO)C3)c2n1 [Abacavir Sulfate],-1.42
19,CC(=O)N[C@H]1[C@H]([C@H](O)[C@H](O)CO)OC(C(=O)O)=C[C@@H]1NC(=N)N [Zanamivir],0.491
20,OCCN(CCO)c1nc(N2CCCCC2)c2nc(N(CCO)CCO)nc(N3CCCCC3)c2n1 [Dipyridamole],-0.307

row,SMILES,nuclear count per well
1,CO[C@@H]1[C@H](N(C)C(=O)c2ccccc2)C[C@H]2O[C@]1(C)n1c3ccccc3c3c4c(c5c6ccccc6n2c5c31)C(=O)NC4 [PKC-412 (Midostaurin)],-0.226
2,COc1cc(Br)c(Nc2nc(-c3c(C)nc4ncccn34)cs2)c(Br)c1,-2.28
3,CCCCCCNC(=O)n1cc(F)c(=O)[nH]c1=O [Carmofur],-0.788
4,Nc1ncnc2c1ncn2C1CCCO1 (centres undefined),1.05
5,COC1=CC(=O)C[C@@H](C)[C@]12Oc1c(Cl)c(OC)cc(OC)c1C2=O [(+)-Griseofulvin],0.396
6,NC(N)=Nc1nc(CSCC/C(N)=N/S(N)(=O)=O)cs1 [Famotidine],0.00418
7,O=C(Nc1ccc([N+](=O)[O-])cc1Cl)c1cc(Cl)ccc1O [Niclosamide],-2.62
8,CCc1nc(N)nc(N)c1-c1ccc(Cl)cc1 [Pyrimethamine],0.643
9,C[C@H]1CC[C@@]2(OC1)O[C@H]1C[C@H]3[C@@H]4CC[C@@H]5C[C@@H](O[C@@H]6O[C@H](CO)[C@H](O)[C@H](O)[C@H]6O[C@@H]6O[C@H](CO)[C@@H](O)[C@H](O)[C@H]6O)CC[C@]5(C)[C@H]4CC[C@]3(C)[C@H]1[C@@H]2C [Timosaponin A-III],0.239
10,CO[C@@]12[C@H](COC(N)=O)C3=C(C(=O)C(C)=C(N)C3=O)N1C[C@@H]1N[C@@H]12 [Mitomycin C],-0.569
11,CCCCC[C@H](O)/C=C/C1=C(CCCCCCC(=O)O)C(=O)CC1 [Prostaglandin B1],1.38
12,C[N+]1(C)[C@@H]2CC[C@H]1C[C@@H](OC(=O)C(O)c1ccccc1)C2 (some centres undefined) [Homatropine Methylbromide],-0.998
13,CCCC(=O)Nc1ncnc2c1ncn2[C@@H]1O[C@@H]2COP(=O)(O)O[C@H]2[C@H]1OC(=O)CCC [Dibutyrylcyclic AMP],-0.946
14,CC(=O)CCCCn1c(=O)c2c(ncn2C)n(C)c1=O [Pentoxifylline],0.675
15,CCCCCCCCCCCCC(O)C(=O)O (centres undefined) [2-Hydroxymyristic acid],-0.156
16,CNC(=O)c1cc(Oc2ccc(NC(=O)Nc3ccc(Cl)c(C(F)(F)F)c3)c(F)c2)ccn1,-0.767
17,C[C@H](CCC(=O)O)[C@H]1CC[C@H]2[C@@H]3[C@H](O)C[C@@H]4C[C@H](O)CC[C@]4(C)[C@H]3CC[C@]12C [Chenodiol (Chenodeoxycholic Acid)],-0.225
18,CN(C)CCCN1c2ccccc2Sc2ccc(Cl)cc21,0.0869
19,CC(=O)OCC(=O)[C@@]1(O)CC[C@H]2[C@@H]3CCC4=CC(=O)CC[C@]4(C)[C@@]3(F)[C@@H](O)C[C@@]21C [Fludrocortisone Acetate],1.2
